# Test results reported in PubChem BioAssay (NCI).
# This is part of a sample that, as a whole, favours compounds with a hit. Of some 83,000 tested, about 20% had one in any assay.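 For each line, cells grew in 96-well plates with the test compound present at a single concentration for 48 hours.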 Activity calls are given as the source filed them. Rule for the calls: active = growth percent below 10; inactive = the rest.
# Tested on: HCT-116 colon
# Assay: NCI-60 one-dose screen, 48 h (100 = growth as untreated, 0 = no growth, -100 = all killed)
# Details: 10 µM unless noted
row,SMILES,growth
1,CCNc1cc2c(cc1Br)-c1ccccc1C2=O,97.8% (inactive)
2,Cn1cc(-c2noc(-c3cn(C)c4ncccc34)n2)c2cc(Cl)ccc21,94.1% (inactive)
3,N#Cc1ccc(-c2ccc(COc3ccc(CC4SC(=O)NC4=O)cc3)cc2)cc1 (configuration not stated),42.5% (inactive)
4,O=C(N[C@@H]1CCCc2ccccc21)[C@H](CCC(=O)N1CCN(C2CCCCC2)CC1)N1C(=O)[C@@H](N2C(=O)OC[C@@H]2c2ccccc2)[C@H]1/C=C/c1ccccc1,23.8% (inactive)
5,CCOC(=O)/C(C#N)=C(\C)CCc1ccccc1,87.7% (inactive)
6,COc1ccc(C(=O)CSc2nccc(Nc3ccc(C(=O)O)cc3)n2)cc1,95.7% (inactive)
7,O=C(NCCCCCCCNC(=O)OCc1ccc2c(Cl)cc(Cl)c(O)c2n1)OCc1ccc2c(Cl)cc(Cl)c(O)c2n1,-70% (active)
8,CCN(CCO)CCC(=O)c1ccc([N+](=O)[O-])cc1,112% (inactive)
9,CCOC(=O)COc1c(C)cc(SSc2cc(C)c(OCC(=O)OCC)c(C)c2)cc1C,104% (inactive)
10,CC(C)C1=NOC(=O)C1=Cc1cn(-c2ccco2)nc1-c1ccccc1,58.2% (inactive)
11,CCOC(=O)Nc1ccc2c(c1)/C(=N\NC(=S)NC)c1ccccc1-2,87.6% (inactive)
12,COc1ccc(/C=C(/C(=O)c2ccc(Cl)cc2)C(=O)C(F)(F)F)cc1,101% (inactive)
13,O=[N+]([O-])c1cccc(N=NNc2cccc([N+](=O)[O-])c2)c1,114% (inactive)
14,COc1ccc2c(c1)c(-c1noc(-c3cn(C)c4ncc(F)cc34)n1)cn2C,80.7% (inactive)
15,CCn1cc(-c2ccnc(NCCNS(=O)(=O)c3cccc4ccccc34)c2)c(-c2cccc(O)c2)n1,87.3% (inactive)
16,Cc1ccc(-c2cc(O)c(-c3ccc(C)cc3C)cc2O)c(C)c1,23.9% (inactive)
17,CCc1ccc(-c2ccc(COc3ccc(CC4SC(=O)NC4=O)cc3)cc2)cc1 (configuration not stated),51% (inactive)
18,CCCn1ccnc1C(O)c1ccc(OCc2ccccc2)c(OC)c1 (configuration not stated),92.6% (inactive)
19,O=C(Nc1cc(F)cc2cccnc12)c1cnc(N2CCNCC2)cn1,11% (inactive)

row,SMILES,growth
1,O=C(CCCSc1nc(-c2ccccc2)cc(-c2ccccc2)n1)NO,9.52% (active)
2,O=C(CCN1CCCCC1)c1ccc(Cl)cc1,96.7% (inactive)
3,O=C(NCCCNC(=O)OCc1ccc2c(Br)cc(Br)c(O)c2n1)OCc1ccc2c(Br)cc(Br)c(O)c2n1,-66% (active)
4,Cc1ccc(N)c(O)c1,85.2% (inactive)
5,COc1cc2c(=O)[nH]c3cc([N+](=O)[O-])ccc3c2cc1[N+](=O)[O-],21.5% (inactive)
6,C/C=C/C1OC23CCCCC2C(C#N)(C(=N)O3)C1(C#N)C#N (configuration not stated),94.2% (inactive)
7,Cc1ccc(S(=O)(=O)NCCCNc2nccc(-c3c(-c4cccc(F)c4)nc4occn34)n2)cc1,53.6% (inactive)
8,COc1ccc2c(c1)C(C)Cc1c(ncnc1-n1cnc3ccccc31)N2C (configuration not stated),10.3% (inactive)
9,Clc1ccccc1/C=N\Nc1ccccn1,107% (inactive)
10,CC(C)C1=NOC(=O)C1=Cc1cn(-c2ccccc2)nc1-c1cccc([N+](=O)[O-])c1,34.7% (inactive)
11,CC(C)C1=NOC(=O)C1=Cc1cn(-c2cccnc2)nc1-c1ccccc1,81.2% (inactive)
12,O=C1COCCN1c1ccc(NCc2cn(Cc3ccccc3)c3ccccc23)cc1,62.9% (inactive)
13,COc1ccc(N(c2nc(-c3ccc([N+](=O)[O-])cc3)cs2)C(C)C)cc1,76.3% (inactive)
14,OC(c1ccc(Cl)cc1)(c1ccc(Cl)cc1)C(O)(c1ccc(Cl)cc1)c1ccc(Cl)cc1,7.19% (active)
15,O=C(NCc1ccc(Cn2c(=O)sn(-c3ccccc3)c2=O)cc1)OCc1ccc2c(Br)cc(Br)c(O)c2n1,-71.8% (active)
16,O=S(=O)(NCCNc1nccc(-c2c(-c3cccc(F)c3)nc3occn23)n1)c1ccc(C(F)(F)F)cc1,76.5% (inactive)
17,O=C(Nc1ccc(Cl)c(C(F)(F)F)c1)Nc1ccc(-c2cccnc2)cc1N1CCC(CO)CC1,11.8% (inactive)
18,O=C(CCNCc1ccccc1)c1ccccc1,106% (inactive)
